# Sampled rows, rich in hits. Any-hit rate of the full collection: about 1%.
# RXFP1 ag – qHTS Assay for Agonists of the Relaxin Receptor RXFP1; Relaxin receptor 1 (Homo sapiens), Q9HBX9; HEK293T-RXFP1 cAMP TR-FRET, 30 min; response scale: percent of porcine relaxin response, buffer zero; Potency, µM (top dose mostly 57.5 µM), inactives show top-dose activation, most hits filed as activators; actives 0.3% (n = 370,000); AID 2676, 2010; note: potency is the fitted concentration of half-maximal effect; % is set by controls: 0 for no effect and ±100 for the full control effect; nearly all actives have a fitted effect of over 60% in size
# Target sequence (Q9HBX9 whole entry, looked up): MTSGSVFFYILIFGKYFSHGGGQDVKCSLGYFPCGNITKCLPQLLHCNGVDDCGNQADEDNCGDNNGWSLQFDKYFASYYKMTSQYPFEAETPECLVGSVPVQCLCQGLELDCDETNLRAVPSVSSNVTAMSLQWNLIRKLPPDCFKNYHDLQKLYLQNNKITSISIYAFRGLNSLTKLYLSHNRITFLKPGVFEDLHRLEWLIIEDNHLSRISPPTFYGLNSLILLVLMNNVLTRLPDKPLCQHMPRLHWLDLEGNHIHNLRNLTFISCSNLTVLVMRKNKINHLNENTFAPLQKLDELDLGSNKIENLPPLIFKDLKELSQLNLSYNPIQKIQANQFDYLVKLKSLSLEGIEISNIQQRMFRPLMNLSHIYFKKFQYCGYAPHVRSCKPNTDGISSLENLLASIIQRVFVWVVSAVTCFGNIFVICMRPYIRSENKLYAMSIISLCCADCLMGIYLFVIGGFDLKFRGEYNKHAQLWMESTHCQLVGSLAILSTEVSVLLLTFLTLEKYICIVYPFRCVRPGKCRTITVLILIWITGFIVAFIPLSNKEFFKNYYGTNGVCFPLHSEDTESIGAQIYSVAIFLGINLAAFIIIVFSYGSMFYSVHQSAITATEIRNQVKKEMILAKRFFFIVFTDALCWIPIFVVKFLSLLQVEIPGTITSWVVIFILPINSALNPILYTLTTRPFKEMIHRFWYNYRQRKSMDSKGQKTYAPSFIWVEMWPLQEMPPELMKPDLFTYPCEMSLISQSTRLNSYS
#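 Agonist response is measured as cAMP accumulation in an RXFP1-transfected HEK293T line under PDE4 inhibition. Values are scaled between buffer-only and 29 nM porcine relaxin, and EC50s come from standard Hill equation fits.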
# gsp ag – qHTS for Agonist of gsp, the Etiologic Mutation Responsible for Fibrous Dysplasia/McCune-Albright Syndrome: qHTS; Potency, µM (series often up to 76.9 µM), for inactives: top-dose activation (cAMP increase), most hits filed as activators; actives 0.13% (n = 340,000); AID 624287, 2012; gsp mutant cells, cAMP HTRF, 30 min; active = well fitted activation curve with a large enough effect; inconclusive = small, poorly fitted or top-dose-only effect, or another doubt; inactive = no such curve, though single readings can be large or run the other way; cell line not stated here;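 note: phosphodiesterase inhibitor Ro 20-1724 added with compounds to block cAMP breakdown; potency is the fitted concentration of half-maximal effect; nearly all actives have a fitted effect of over 60% in size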
#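 Cells in DMEM/10% FBS with G418 were pretreated with compounds in DMSO plus […] (300 uM stock) for 30 min at 37C. cAMP was measured by HTRF (cAMP-d2 plus anti-cAMP antibody-K) after 30 min at room temperature.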
# miR-21 act – qHTS Assay for Modulators of miRNAs and/orActivators of miR-21 | HeLa miR-21 FLuc reporter, luciferase, 48 h | Potency, µM (doses to about 38.3 µM), for the others: at the highest dose activity change, positive = activation, usual class: activators | 340,000 tested, under 10 active | AID 2288, 2010;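 note: % of control where 0% means no effect; miR-21 action dims this reporter so a rising signal means less miR-21 action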
#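 Compounds were titrated across several concentrations (up to approximately 40 uM) and incubated 48 hours with HeLa miR-21-FLuc reporter cells (miR-21 target sequence downstream of FLuc, endogenous miR-21). Readout was firefly luciferase luminescence after lytic detection reagent.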
# Luc counter – Counterscreen for Luciferase (Kinase-Glo TM) Inhibition; Kinase-Glo luciferase, ATP luminescence, 8 min; Luciferin 4-monooxygenase (Photuris pensylvanica), Q27757; Potency, µM (highest dose often 38.3 µM), inactives show top-dose activity change, negative = inhibition, actives largely listed as inhibitors; actives 0.28% (n = 200,000); note: potency is the fitted concentration of half-maximal effect; % is set by controls: 0 for no effect and ±100 for the full control effect; nearly all actives have a fitted effect of over 60% in size
#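 Recombinant Kinase-Glo luciferase, 10 uM ATP (linear range), luciferin; imidazole pH 7.2 / KCl / MgCl2 / Tween / BSA buffer; 8 min RT; luminescence.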
# gsp antagonist – qHTS for Antagonists of gsp, the Etiologic Mutation Responsible for Fibrous Dysplasia/McCune-Albright Syndrome: qHTS | gsp-mutant cells, cAMP HTRF, 30 min | Potency, µM (series often up to 76.9 µM), for inactives: at the highest dose activity change, negative = inhibition, hits mostly inhibitors | AID 624288, 2012 | actives 0.4% (n = 340,000); calls by dose curve; cell line not stated here;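 note: intracellular cAMP measured with PDE inhibitor Ro 20-1724 present during compound exposure; potency is the fitted concentration of half-maximal effect; % is set by controls: 0 for no effect and ±100 for the full control effect; nearly all actives have a fitted effect of over 65% in size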
#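 G418-selected cells were plated in DMEM/10% FBS for 16-24 h at 37C, then treated with compounds plus the PDE inhibitor […] (300 uM solution added) for 30 min at 37C. Intracellular cAMP was measured by HTRF after 30 min lysis at room temperature.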
# RXFP1 antagonist – qHTS Assay for Antagonists of the Relaxin Receptor RXFP1. Relaxin receptor 1 (Homo sapiens), Q9HBX9. HEK293-RXFP1, relaxin-stimulated cAMP HTRF, 30 min; hits give low values. activity change, negative = inhibition, % at 57.5 µM. actives 0.59% (n = 350,000);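 active = activity change of -60% or lower, but not beyond a set lower limit; inconclusive = change between -60% and -40%, or beyond the set limit; inactive = change above -40%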; note: % is set by controls: 0 for no effect and ±100 for the full control effect
# Numbers without * were called inactive; ? = inconclusive; . = no result given; [ ] = remark or other dose. Unless noted, calls come from the whole dose curve; as a rule, active = well fitted curve in the direction sought with a large enough effect; inconclusive = small, poorly fitted or top-dose-only effect, or another doubt; inactive = no such curve, though single readings can be large; an effect the other way counts as inactive or inconclusive.
SMILES,RXFP1 ag,gsp ag,miR-21 act,Luc counter,gsp antagonist,RXFP1 antagonist
O=C1c2ccccc2C(=O)C1c1nccc2ccccc12,3.7%,-25.6%,-20.7%,8.91µM*,-4.1%,-7.3
Cc1ccc2onc(CNC(=O)NCc3ccccc3)c2c1,0.9%,.,-23.2%,.,.,-33.3
CCc1ccc(-n2c(=O)c3c4c(sc3n(CC(=O)N3CCC(C)CC3)c2=O)CCC4)cc1,5.1%,.,1.7%,.,.,.
O=C1CC2(CCCC2)CC(=O)N1,.,.,.,.,.,-11.4
O=C1C(=Cc2cccs2)C(=O)c2ccccc21,3.7%,-14.4%,-14.2%,?,-7.1%,-12.2
O=C(CSc1nc2ccc([N+](=O)[O-])cc2[nH]1)NC1CCCCCC1,0.7%,11.8%[15.4 µM],26.8%,.,39.8µM*,-17.0
CCOC(=O)C(=Cc1ccc(Br)cc1)C(=O)OCC,4.6%,-8.7%,?,.,-2.8%,-96.1*
CCOC(=O)N1CCN(c2c(F)cc3[nH]c(=S)[nH]c3c2Br)CC1,5.1%,-25.0%,8.9%,3.7%,23.1%,-64.6*
NS(=O)(=O)c1ccc(CCn2c(=S)[nH]c3ccccc3c2=O)cc1,0.5%,-23.4%[15.4 µM],2.2%,.,0.1%,-64.0*
CCc1ccc(OCC(=O)N(Cc2ccco2)Cc2ccccc2Cl)cc1,-0.8%,.,8.5%,.,.,-31.3
CCC(C(=O)Nc1nccs1)(C(F)(F)F)C(F)(F)F,-0.2%,5.1%,0.3%,1.8%,31.6µM*,-6.0
Oc1ccc(N2CCN(c3ncnc4sc(-c5ccccc5)cc34)CC2)cc1,-1.6%,2.5%[15.4 µM],-1.1%,-4.2%,-32.1%,-34.1
Cc1ccc(C=C2C(=O)c3ccccc3C2=O)s1,-3.7%,-35.6%,-17.3%,7.08µM*,-23.2%,-38.4
O=C(O)CCCCCCCCCCP(=O)(c1ccccc1)c1ccccc1,0.3%,15.8%[15.4 µM],-1.0%,.,-22.0%,-3.6
O=C(Nc1cccc(/C=C/c2ccccn2)c1)c1ccc(-n2cncn2)c([N+](=O)[O-])c1,2.0%,-2.0%[15.4 µM],.,.,39.8µM*,-24.9
COc1ccc([C@H]2CC(=O)C=C(c3ccc(OC(F)(F)F)cc3)C2)cc1,0.8%,-23.6%,.,.,-2.3%,.
S=C(N/N=C/c1cccs1)NC1CC2CCC1C2 (stereo not drawn),0.4%,-3.6%[15.4 µM],-24.5%,.,5.9%,-67.1*
COC(=O)c1ccc(NC(=O)c2ccccc2C(=O)Nc2ccc(C(=O)OC)cc2)cc1,.,?,.,.,-2.5%,7.0
O=C(CS)Nc1ccccc1,.,.,.,.,.,33.8
O=C1CC[C@@H](O)CCN1CC[C@H](Sc1ccccc1)c1ccccc1,-0.8%,.,-4.2%,.,-17.6%,.
COc1ccc(CN2C(=O)c3cccnc3C2=O)cc1S(=O)(=O)N1CCCC(C)C1 (stereo not drawn),7.94µM*,7.94µM*,0.7%,.,14.5%,14.4
Cc1ccc(NC(=O)CSc2cn(CC(=O)N3CCOCC3)c3ccccc23)cc1Cl,-0.6%,.,4.5%,.,.,-29.6
Cc1nn2c(=O)cc(COC(=O)c3ccccc3NC(=O)c3ccccc3C)nc2s1,0.4%,.,0.4%,.,.,8.9
Cc1cc(N2CCN(C)CC2)nc2ccc(NC(=O)c3ccc(C(C)(C)C)cc3)cc12,1.1%,.,6.56µM*,.,.,-10.2
O=C(O)[C@H](O)[C@@H](O)[C@H](O[C@@H]1O[C@H](CO)[C@H](O)[C@H](O)[C@H]1O)[C@H](O)CO,.,.,.,.,.,-6.2
SMILES,RXFP1 ag,gsp ag,miR-21 act,Luc counter,gsp antagonist,RXFP1 antagonist
COc1ccc(C(=O)Nc2ccc(-c3n[nH]c(=S)o3)cc2)cc1OC,8.7%,19.8%,-3.4%,.,-4.1%,2.0
CCc1nc(SC)ncc1C(=O)N1CCN(c2cc(C)ccc2C)CC1,0.0%,.,-1.1%,.,.,-17.1
Cc1ccc(S(=O)(=O)Nc2nc3ccccc3nc2Nc2cccc(S(=O)(=O)N3CCCC3)c2)cc1,3.4%,?,4.9%,1.3%,31.6µM*,1.4
CCOc1ccc(NC(=O)Nc2cc(C(C)C)c(O)cc2C)cc1,0.8%,8.0%[15.4 µM],4.0%,.,-9.9%,-4.9
O=c1c2ccccc2[nH]c(=S)n1CCc1ccccc1,-1.1%,-15.1%,-41.4%,-3.8%,11.4%,-11.3
CCOC(=O)C(C)Sc1ccc2nnc(-c3ccc(F)cc3)n2n1 (stereo not drawn),7.9%,20.6%,-1.0%,0.7%,-9.0%,-5.8
CCc1ccc(NC(=O)Cn2c(=O)n(CCCCC(=O)NCc3ccccc3Cl)c(=O)c3ccccc32)cc1,2.0%,.,0.1%,.,.,.
O=C(NCc1ccncc1)C(=O)Nc1nc(C23CC4CC(CC(C4)C2)C3)cs1,0.7%,-6.4%,19.3%,0.8%,44.7µM*,?
Cc1cc(NC(=O)c2cccs2)ncc1NC(=O)c1cccc(F)c1,4.4%,28.7%,-45.3%,-10.3%,-12.7%,-6.6
CCOc1cc2c(cc1/C=C(/C#N)c1ccc(C(=O)O)cc1)OCO2,-2.2%,-1.1%,1.1%,-0.8%,35.5µM*,-5.1
CCc1ccccc1NC(=O)N1CCc2cc(OC)c(OC)cc2C1CC(=O)OC (stereo not drawn),2.2%,.,-6.0%,.,.,16.0
CCOc1ccc(/C=N/NC(=O)Cc2ccccc2)cc1CN1CC2CC(C1)c1cccc(=O)n1C2 (stereo not drawn),2.0%,.,.,.,35.5µM*,.
Cc1ccc(C(=O)N(Cc2ccc(N(C)C)cc2)CC2CCCO2)cc1 (stereo not drawn),0.9%,.,-9.8%,.,.,1.5
Cc1cccc(N2CCN(C(=O)c3cccn3-c3nnc(N4CCCCC4)s3)CC2)c1C,14.1%,.,9.0%,.,.,-68.1*
CCOC(=O)CC(=O)CSc1ncnc2c1oc1ccccc12,0.794µM*,?,-25.6%,-5.1%,?,25.2

# Screens: PubChem, National Center for Advancing Translational Sciences (NCATS)
